# Columns and labels:
# Assay in all cases: DAPPL (digital affinity profiling via proximity ligation, sequencing); 10 mM Tris-HCl pH 7.5, 50 mM NaCl, 1 mM DTT, 4% glycerol, room temperature, 30 min; GST-TFs on glutathione beads, 16-mer random dsDNA library, 0.1% formaldehyde crosslink after washing; high values mean tight binding
# FEV = molecular target: T1, FEV (Homo sapiens, UniProt Q99581 1-238); details: protein: recombinant; tags: N-terminal GST; dsDNA, one strand shown
# T1 sequence: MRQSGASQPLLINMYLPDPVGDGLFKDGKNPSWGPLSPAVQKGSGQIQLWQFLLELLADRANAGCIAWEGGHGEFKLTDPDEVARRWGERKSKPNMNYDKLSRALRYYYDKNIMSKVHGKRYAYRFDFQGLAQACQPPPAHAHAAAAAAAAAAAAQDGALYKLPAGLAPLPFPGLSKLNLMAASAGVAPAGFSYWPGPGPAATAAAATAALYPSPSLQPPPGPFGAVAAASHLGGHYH
# How it was run: (§1)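 Yeast served to express human transcription factors as GST fusions, which were then captured on glutathione beads and labelled with DNA barcodes. Pooled with a tag-only sample, they were incubated with 200 nmole of a 16-mer random double-stranded DNA library for 30 min at room temperature in Tris/NaCl/DTT/glycerol buffer, washed, crosslinked with 0.1% formaldehyde, ligated by proximity, amplified by PCR and sequenced. Dividing each hexamer's read frequency for a factor by its frequency for the tag-only sample gives the binding signal.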
# ETV5 = ETV5 (Homo sapiens, UniProt P41161 1-510); details: protein: recombinant; tags: N-terminal GST; dsDNA, one strand shown
# How it was run: as §1
# HSF1 = HSF1 (Homo sapiens, UniProt Q00613 1-529); details: protein: recombinant; tags: N-terminal GST; chain copies: 3; dsDNA, one strand shown
# How it was run: as §1
# SPIC = molecular target: T2, SPIC (Homo sapiens, UniProt Q8N5J4 1-248); details: protein: recombinant; tags: N-terminal GST; dsDNA, one strand shown
# T2 sequence: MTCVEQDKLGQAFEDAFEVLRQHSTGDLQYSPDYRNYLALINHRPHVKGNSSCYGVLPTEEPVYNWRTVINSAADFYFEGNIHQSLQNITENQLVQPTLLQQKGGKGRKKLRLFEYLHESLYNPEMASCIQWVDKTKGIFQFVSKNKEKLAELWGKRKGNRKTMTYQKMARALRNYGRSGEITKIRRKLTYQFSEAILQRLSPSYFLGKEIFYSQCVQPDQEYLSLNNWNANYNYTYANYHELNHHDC
# How it was run: as §1
# ELF4 = ELF4 (Homo sapiens, UniProt Q99607 1-663); details: protein: recombinant; tags: N-terminal GST; dsDNA, one strand shown
# How it was run: as §1
# ELK4 = molecular target: T3, ELK4 (Homo sapiens, UniProt P28324-2 1-405); details: protein: recombinant; tags: N-terminal GST; dsDNA, one strand shown
# T3 sequence: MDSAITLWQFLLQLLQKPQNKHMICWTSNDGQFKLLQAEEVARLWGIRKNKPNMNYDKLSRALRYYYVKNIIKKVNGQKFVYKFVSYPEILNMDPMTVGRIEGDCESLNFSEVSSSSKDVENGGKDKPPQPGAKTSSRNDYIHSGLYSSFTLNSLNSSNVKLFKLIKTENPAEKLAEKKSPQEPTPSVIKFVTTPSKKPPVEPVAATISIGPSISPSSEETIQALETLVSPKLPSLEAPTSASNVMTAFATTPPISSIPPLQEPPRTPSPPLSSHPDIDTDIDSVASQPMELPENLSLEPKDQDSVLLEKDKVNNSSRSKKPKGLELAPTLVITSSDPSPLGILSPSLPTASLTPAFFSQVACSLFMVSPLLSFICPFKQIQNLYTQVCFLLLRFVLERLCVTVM
# How it was run: as §1
# ETV2 = molecular target: T4, ETV2 (Homo sapiens, UniProt O00321 1-342); details: protein: recombinant; tags: N-terminal GST; dsDNA, one strand shown
# T4 sequence: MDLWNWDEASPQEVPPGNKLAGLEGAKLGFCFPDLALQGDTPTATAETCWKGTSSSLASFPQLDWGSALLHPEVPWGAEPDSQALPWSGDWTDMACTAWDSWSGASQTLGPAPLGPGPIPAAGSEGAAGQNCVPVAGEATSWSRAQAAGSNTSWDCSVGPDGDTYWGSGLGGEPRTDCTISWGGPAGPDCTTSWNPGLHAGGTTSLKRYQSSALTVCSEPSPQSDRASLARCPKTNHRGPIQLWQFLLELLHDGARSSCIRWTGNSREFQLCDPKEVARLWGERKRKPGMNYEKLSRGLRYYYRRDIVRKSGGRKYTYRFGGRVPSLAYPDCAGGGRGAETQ
# How it was run: as §1
# ELF3 = molecular target: T5, ELF3 (Homo sapiens, UniProt P78545 1-371); details: protein: recombinant; tags: N-terminal GST; dsDNA, one strand shown
# T5 sequence: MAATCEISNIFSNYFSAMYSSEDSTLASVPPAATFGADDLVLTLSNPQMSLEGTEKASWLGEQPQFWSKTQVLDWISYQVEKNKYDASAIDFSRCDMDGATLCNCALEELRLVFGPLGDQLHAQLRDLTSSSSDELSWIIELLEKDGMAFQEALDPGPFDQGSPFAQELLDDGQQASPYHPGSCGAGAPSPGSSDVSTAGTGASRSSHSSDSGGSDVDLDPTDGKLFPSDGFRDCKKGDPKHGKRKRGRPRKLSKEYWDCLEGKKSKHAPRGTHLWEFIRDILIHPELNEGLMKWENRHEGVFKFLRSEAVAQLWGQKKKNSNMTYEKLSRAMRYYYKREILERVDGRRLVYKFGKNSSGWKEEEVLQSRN
# How it was run: as §1
# CRX = CRX (Homo sapiens, UniProt O43186 1-299); details: protein: recombinant; tags: N-terminal GST; dsDNA, one strand shown
# How it was run: as §1
# ETV1 = ETV1 (Homo sapiens, UniProt P50549 1-477); details: protein: recombinant; tags: N-terminal GST; dsDNA, one strand shown
# How it was run: as §1
# ERF = molecular target: T6, ERF (Homo sapiens, UniProt P50548 1-548); details: protein: recombinant; tags: N-terminal GST; dsDNA, one strand shown
# T6 sequence: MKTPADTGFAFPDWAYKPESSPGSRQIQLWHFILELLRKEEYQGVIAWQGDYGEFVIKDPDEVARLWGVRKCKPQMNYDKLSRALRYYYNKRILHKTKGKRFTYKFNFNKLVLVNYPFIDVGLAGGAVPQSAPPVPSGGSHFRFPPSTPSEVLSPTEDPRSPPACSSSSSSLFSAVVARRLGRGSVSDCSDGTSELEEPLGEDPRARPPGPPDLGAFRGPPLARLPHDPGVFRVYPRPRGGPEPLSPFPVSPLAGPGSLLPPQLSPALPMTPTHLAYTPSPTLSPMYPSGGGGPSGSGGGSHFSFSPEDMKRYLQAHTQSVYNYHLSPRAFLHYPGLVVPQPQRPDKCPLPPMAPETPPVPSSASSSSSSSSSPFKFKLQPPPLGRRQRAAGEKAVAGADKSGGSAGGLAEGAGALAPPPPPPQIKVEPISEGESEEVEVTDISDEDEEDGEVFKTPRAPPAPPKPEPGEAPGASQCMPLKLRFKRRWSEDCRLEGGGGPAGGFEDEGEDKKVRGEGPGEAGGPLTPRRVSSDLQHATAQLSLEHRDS
# How it was run: as §1
# ETV3L = molecular target: T7, ETV3L (Homo sapiens, UniProt Q6ZN32 1-361); details: protein: recombinant; tags: N-terminal GST; dsDNA, one strand shown
# T7 sequence: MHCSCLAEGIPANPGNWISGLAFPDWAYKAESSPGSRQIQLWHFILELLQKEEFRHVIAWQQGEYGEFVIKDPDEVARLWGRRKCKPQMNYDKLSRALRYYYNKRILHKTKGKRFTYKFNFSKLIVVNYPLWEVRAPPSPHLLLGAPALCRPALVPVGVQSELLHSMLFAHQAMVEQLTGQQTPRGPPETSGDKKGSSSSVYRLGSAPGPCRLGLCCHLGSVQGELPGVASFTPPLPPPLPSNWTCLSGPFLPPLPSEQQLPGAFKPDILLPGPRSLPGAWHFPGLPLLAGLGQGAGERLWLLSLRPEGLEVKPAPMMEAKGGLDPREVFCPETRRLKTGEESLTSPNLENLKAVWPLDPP
# How it was run: as §1
# ETS2 = molecular target: T8, ETS2 (Homo sapiens, UniProt P15036 1-469); details: protein: recombinant; tags: N-terminal GST; dsDNA, one strand shown
# T8 sequence: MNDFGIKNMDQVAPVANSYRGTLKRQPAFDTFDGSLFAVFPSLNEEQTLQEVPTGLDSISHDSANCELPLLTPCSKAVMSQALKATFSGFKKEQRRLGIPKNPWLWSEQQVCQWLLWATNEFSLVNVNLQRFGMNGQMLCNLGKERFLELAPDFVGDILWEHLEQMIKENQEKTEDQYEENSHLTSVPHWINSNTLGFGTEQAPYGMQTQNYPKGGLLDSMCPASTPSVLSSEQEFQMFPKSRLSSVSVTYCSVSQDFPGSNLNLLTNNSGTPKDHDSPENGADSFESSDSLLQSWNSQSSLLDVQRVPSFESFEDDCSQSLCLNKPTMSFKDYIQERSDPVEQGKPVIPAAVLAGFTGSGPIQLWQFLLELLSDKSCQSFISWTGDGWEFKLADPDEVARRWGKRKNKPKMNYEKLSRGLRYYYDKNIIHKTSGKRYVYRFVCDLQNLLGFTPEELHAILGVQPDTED
# How it was run: as §1
# SPDEF = molecular target: T9, SPDEF (Homo sapiens, UniProt O95238 1-335); details: protein: recombinant; tags: N-terminal GST; dsDNA, one strand shown
# T9 sequence: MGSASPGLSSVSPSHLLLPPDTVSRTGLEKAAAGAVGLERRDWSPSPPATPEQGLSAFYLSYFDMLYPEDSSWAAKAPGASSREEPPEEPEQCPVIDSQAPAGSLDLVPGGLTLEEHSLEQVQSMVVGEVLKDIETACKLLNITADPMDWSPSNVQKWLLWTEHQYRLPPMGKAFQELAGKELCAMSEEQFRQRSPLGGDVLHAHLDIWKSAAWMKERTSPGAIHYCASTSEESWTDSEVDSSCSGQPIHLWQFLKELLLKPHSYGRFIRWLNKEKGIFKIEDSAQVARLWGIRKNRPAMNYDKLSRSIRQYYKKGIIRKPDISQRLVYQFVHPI
# How it was run: as §1
# ETV7 = molecular target: T10, ETV7 (Homo sapiens, UniProt Q9Y603 1-341); details: protein: recombinant; tags: N-terminal GST; dsDNA, one strand shown
# T10 sequence: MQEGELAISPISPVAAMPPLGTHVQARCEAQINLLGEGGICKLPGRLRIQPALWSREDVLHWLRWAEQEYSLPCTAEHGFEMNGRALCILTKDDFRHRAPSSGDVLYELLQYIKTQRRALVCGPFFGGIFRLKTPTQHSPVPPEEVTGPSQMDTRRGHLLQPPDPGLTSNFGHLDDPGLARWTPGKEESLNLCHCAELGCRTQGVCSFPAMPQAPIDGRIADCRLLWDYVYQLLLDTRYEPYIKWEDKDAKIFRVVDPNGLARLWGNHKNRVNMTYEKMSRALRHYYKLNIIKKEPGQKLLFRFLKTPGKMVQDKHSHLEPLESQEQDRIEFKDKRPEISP
# How it was run: as §1
# ELF5 = molecular target: T11, ELF5 (Homo sapiens, UniProt Q9UKW6-2 1-255); details: protein: recombinant; tags: N-terminal GST; dsDNA, one strand shown
# T11 sequence: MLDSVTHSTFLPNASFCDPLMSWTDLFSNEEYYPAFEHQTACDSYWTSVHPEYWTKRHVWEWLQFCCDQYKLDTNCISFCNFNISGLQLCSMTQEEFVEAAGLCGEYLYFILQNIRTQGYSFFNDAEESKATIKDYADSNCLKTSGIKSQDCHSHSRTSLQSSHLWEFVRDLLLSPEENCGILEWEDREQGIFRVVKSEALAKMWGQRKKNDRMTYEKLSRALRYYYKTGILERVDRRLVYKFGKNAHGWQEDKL
# How it was run: as §1
# ETV6 = ETV6 (Homo sapiens, UniProt P41212 1-452); details: protein: recombinant; tags: N-terminal GST; dsDNA, one strand shown
# How it was run: as §1
# Sequence of ETV1 (P50549 whole entry): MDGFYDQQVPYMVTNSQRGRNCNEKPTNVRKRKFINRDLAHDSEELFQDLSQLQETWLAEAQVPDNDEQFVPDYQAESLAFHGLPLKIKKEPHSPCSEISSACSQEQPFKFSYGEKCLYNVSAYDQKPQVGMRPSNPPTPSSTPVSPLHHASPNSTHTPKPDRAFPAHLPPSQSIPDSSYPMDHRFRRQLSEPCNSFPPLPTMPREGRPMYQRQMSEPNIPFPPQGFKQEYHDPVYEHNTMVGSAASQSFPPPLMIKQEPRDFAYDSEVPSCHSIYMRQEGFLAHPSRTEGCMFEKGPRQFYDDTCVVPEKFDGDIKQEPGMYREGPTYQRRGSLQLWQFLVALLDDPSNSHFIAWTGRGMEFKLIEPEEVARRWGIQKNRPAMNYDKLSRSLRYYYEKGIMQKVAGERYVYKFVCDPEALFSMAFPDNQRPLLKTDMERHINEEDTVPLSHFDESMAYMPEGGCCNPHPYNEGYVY
# Sequence of ETV6 (P41212 whole entry): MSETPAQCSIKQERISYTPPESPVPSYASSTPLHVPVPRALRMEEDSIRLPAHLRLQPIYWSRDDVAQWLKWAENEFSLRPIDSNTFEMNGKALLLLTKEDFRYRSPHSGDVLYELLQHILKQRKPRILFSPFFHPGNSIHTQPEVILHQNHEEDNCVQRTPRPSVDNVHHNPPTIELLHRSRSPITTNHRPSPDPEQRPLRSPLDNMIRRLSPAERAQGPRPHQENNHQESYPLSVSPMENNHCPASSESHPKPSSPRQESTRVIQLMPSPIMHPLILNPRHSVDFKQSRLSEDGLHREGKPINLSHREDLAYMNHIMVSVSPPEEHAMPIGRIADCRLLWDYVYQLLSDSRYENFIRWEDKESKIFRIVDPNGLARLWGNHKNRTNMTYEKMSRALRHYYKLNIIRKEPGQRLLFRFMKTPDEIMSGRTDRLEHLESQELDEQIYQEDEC
# Sequence of ETV5 (P41161 whole entry): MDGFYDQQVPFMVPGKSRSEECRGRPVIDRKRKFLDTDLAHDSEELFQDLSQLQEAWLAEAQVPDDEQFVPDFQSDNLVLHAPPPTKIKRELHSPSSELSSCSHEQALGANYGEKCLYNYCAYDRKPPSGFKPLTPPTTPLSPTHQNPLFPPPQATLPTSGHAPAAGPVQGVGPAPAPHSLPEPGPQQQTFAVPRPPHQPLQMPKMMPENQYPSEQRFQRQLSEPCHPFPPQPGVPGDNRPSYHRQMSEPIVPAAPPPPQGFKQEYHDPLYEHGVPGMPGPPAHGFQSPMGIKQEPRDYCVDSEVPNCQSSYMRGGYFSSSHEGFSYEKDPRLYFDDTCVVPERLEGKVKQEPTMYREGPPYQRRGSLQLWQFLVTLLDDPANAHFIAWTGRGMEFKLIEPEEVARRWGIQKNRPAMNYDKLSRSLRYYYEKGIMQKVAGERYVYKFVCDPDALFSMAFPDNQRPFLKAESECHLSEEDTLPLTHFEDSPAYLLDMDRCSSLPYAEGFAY
# Sequence of CRX (O43186 whole entry): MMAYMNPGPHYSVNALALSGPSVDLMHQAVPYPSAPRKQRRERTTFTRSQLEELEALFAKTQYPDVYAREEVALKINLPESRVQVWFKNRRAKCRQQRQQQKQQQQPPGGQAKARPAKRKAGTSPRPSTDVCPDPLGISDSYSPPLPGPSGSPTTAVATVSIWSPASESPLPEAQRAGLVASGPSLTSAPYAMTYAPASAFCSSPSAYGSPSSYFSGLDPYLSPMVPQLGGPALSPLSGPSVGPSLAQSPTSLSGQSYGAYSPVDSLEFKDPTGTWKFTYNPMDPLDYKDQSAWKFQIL
# Sequence of ELF4 (Q99607 whole entry): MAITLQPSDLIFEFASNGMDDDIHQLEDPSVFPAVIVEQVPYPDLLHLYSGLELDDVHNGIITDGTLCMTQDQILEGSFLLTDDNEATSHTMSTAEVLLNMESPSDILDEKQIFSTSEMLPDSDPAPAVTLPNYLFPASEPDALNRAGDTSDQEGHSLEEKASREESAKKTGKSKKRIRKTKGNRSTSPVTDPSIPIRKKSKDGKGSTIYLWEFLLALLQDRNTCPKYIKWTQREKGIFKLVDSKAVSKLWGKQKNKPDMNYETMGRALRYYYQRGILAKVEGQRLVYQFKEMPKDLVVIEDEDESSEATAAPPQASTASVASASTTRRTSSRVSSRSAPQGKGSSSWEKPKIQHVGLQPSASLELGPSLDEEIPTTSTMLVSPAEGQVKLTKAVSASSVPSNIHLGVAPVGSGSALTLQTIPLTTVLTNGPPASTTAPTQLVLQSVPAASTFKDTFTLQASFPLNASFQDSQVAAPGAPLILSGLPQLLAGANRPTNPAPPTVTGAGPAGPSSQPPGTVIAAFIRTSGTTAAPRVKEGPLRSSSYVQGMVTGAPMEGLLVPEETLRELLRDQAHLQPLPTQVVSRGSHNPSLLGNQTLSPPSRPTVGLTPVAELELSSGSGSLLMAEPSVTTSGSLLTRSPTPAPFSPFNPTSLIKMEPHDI
# Sequence of HSF1 (Q00613 whole entry): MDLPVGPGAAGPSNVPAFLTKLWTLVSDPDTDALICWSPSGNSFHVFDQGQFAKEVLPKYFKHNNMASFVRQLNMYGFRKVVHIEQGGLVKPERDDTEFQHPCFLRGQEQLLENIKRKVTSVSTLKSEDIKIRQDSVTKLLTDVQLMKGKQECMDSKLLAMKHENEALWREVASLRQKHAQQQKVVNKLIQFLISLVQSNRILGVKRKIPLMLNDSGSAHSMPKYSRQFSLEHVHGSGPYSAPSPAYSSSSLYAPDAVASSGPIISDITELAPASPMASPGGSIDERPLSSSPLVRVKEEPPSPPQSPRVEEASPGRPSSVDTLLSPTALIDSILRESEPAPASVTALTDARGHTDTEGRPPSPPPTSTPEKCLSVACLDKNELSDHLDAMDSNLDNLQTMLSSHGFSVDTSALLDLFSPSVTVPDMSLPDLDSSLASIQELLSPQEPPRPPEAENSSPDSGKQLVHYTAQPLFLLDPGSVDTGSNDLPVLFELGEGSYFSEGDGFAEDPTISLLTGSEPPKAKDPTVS
sequence,measurement,setting,value
GCAAAT,binding signal,FEV,"1.08 fold enrichment (6-mer frequency, TF over GST control)"
same,binding signal,ETV5,"1.1 fold enrichment (6-mer frequency, TF over GST control)"
same,binding signal,HSF1,"1.08 fold enrichment (6-mer frequency, TF over GST control)"
same,binding signal,SPIC,"1.17 fold enrichment (6-mer frequency, TF over GST control)"
same,binding signal,ELF4,"1.04 fold enrichment (6-mer frequency, TF over GST control)"
same,binding signal,ELK4,"1.02 fold enrichment (6-mer frequency, TF over GST control)"
same,binding signal,ETV2,"1.06 fold enrichment (6-mer frequency, TF over GST control)"
same,binding signal,ELF3,"1.17 fold enrichment (6-mer frequency, TF over GST control)"
same,binding signal,CRX,"1.08 fold enrichment (6-mer frequency, TF over GST control)"
same,binding signal,ETV1,"1.11 fold enrichment (6-mer frequency, TF over GST control)"
same,binding signal,ERF,"1.11 fold enrichment (6-mer frequency, TF over GST control)"
same,binding signal,ETV3L,"1.05 fold enrichment (6-mer frequency, TF over GST control)"
same,binding signal,ETS2,"1.01 fold enrichment (6-mer frequency, TF over GST control)"
same,binding signal,SPDEF,"1.11 fold enrichment (6-mer frequency, TF over GST control)"
same,binding signal,ETV7,"1.04 fold enrichment (6-mer frequency, TF over GST control)"
same,binding signal,ELF5,"1.01 fold enrichment (6-mer frequency, TF over GST control)"
same,binding signal,ETV6,"1 fold enrichment (6-mer frequency, TF over GST control)"

# Source: article PMC7862700, “An all-to-all approach to the identification of sequence-specific readers for epigenetic DNA modifications on cytosine”
